Laboratory results taken from PubChem BioAssay AID1259343 (VanderVen Lab, College of Veterinary Medicine, Cornell …, 2017).
Hit rate of the full screen: of about 6,200 compounds, about 2,900 (47%) were called active. The set was probably picked from earlier hits. This is one part of the list. Values without a mark were called inactive. No stated cut-off is given here; in the data, active means inhibition above about 50%; inactive means the rest.

Assay: Mycobacterium tuberculosis growth inhibition, primary screen (AID 1259343)
Settings: inhibition: at 10 µM, stronger effect = higher value; outcome: 10 uM

Row | SMILES | inhibition
1 | CNC(C)c1ccc(Sc2ccc(C(C)C)cc2)c(F)c1 (stereo not given) | 67% (active)
2 | Cc1ccc(C)c(N2CCN(C(=O)c3ccc4c(=O)nc5c(-c6ccccc6)n[nH]n5c4c3)CC2)c1 | 46.6%
3 | Cc1nc(CSCC(=O)Nc2ccc(C)c(Cl)c2)no1 | 39.4%
4 | COCc1ccc(C(=O)NC2C3CC4CC(C3)CC2C4)cc1 (stereo not given) | 75.8% (active)
5 | COC(C)c1ccc(-c2ccc(NC(=O)CN)c(F)c2)cc1 (stereo not given) | 70.7% (active)
6 | CCOc1ccc(NC(=O)COC(=O)c2ccc(Cl)cc2O)cc1 | 94.7% (active)
7 | COc1ccc(NC(=O)c2sc(=O)n(Cc3ccc(C)cc3)c2C)cc1OC | 41.4%
8 | COc1ccc(OCCOc2ccc(Cl)c(C)c2)cc1 | 80.7% (active)
9 | O=[N+]([O-])c1ccc(N2CCN(Cc3c(F)cccc3Cl)CC2)cc1 | 86.5% (active)
10 | Cc1ccc(Cn2nc(-c3ccccc3)ccc2=O)cc1 | 70.6% (active)
11 | Cc1oc(-c2ccc(-c3ccccc3)cc2)nc1CN(Cc1ccccn1)CC1CCCO1 (stereo not given) | -19.8%
12 | COc1ccc(C(=O)c2ccccc2)c(O)c1O | 68.3% (active)
13 | c1ccc(Cn2nnc3c(Sc4ncco4)ncnc32)cc1 | 68.9% (active)
14 | COc1cc(C(=O)Nc2cc(C3CC3)nn2-c2nc(C)c(C)c(=O)[nH]2)cc(OC)c1OC | 100% (active)
15 | CN1CC(C(=O)Nc2ccc3nc(C4CC4)oc3c2)CC1=O (stereo not given) | -6.81%
16 | O=C(Nc1ccc(-c2ccco2)cc1)C1CCCN(C(=O)CCc2cccs2)C1 (stereo not given) | inactive
17 | Cc1nonc1CN(C)C(=O)c1coc(COc2cccc(C(F)(F)F)c2)n1 | 22.3%
18 | Cc1sc2ncnc(N(C)Cc3nc(C4CC4)no3)c2c1C | -15.9%
19 | CN(Cc1cccs1)C(=O)c1cc2c(cc1O)CCCC2 | 67.8% (active)
20 | O=C1C(=Cc2ccc(F)cc2)CSc2ccc(F)cc21 | 21.3%
21 | Cc1ccc(Cn2nnc3c(=S)nc[nH]c32)cc1 | 92.2% (active)
22 | COc1ccc(NC(=O)c2ccc(=O)n(C)c2)cc1Br | 2.47%
23 | O=c1cc(O)c2sc3nc(C4CC4)cc(C(F)(F)F)c3c2[nH]1 | 38.2%

Row | SMILES | inhibition
24 | Fc1ccccc1CNCC1(c2ccnc(-c3ccc(Cl)cc3)c2)CC1 | 44%
25 | Cc1nn(-c2ccccc2)c(Cl)c1C(=O)Nc1ccccc1I | 28.9%
26 | N#Cc1ccc(NC(=O)NC2CC2c2c(F)cccc2F)cc1 (stereo not given) | 51.6% (active)
27 | CC(C)CCNC(=O)Cc1csc(SCc2ccc(Cl)cc2)n1 | 68.8% (active)
28 | S=C(NCC1CCCO1)Nc1ccc(N2CCCCC2)cc1 (stereo not given) | 60.7% (active)
29 | CCCSc1ncccc1C(=O)Nc1ccc(-c2ccccc2)cc1 | 89.9% (active)
30 | O=S(=O)(Nc1cccc(C2OCC(COc3ccc(Cl)cc3)O2)c1)c1ccccc1 (stereo not given) | -0.13%
31 | CC(C)Cc1noc(-c2ccc(-c3ccc(O)cc3)nc2)n1 | 23.2%
32 | O=C(Nc1cccc(-c2cccc(F)c2)c1)C1CCN(Cc2cccs2)CC1 | 36.5%
33 | CC(=O)c1ccc(OCCOc2ccc(C#N)cc2)cc1 | 101% (active)
34 | CCNC(=O)c1cc(Oc2ccc(C)cc2Br)ccn1 | 89.2% (active)
35 | O=C(Nc1nc(-c2c[nH]c3ccccc23)cs1)c1ccc(F)cc1Cl | 17%
36 | c1ccc2c(c1)CN1CCCC1=N2 | 101% (active)
37 | O=S(=O)(Nc1nc2ccccc2nc1Cl)c1cccc(C(F)(F)F)c1 | 38.5%
38 | CCCCC/C=C\C/C=C\C/C=C\CCCCC(=O)N1CCN(Cc2cc(=O)c(OCc3cccc(F)c3)co2)CC1 | 16.1%
39 | CCOc1ccc(NC(=O)CSc2nc(=O)n3ccccc3n2)cc1 | 2.8%
40 | Cc1cccc2nc(-c3ccc(C(C)(C)C)cc3)c(NC(C)(C)C)n12 | 73.6% (active)
41 | NC(=O)c1c(NC(=O)C2CCCCC2)sc2c1CCCC2 | -14.9%
42 | CC(C)CN(CC(=O)Nc1nc(CC(=O)NCc2ccc(F)cc2)cs1)C(=O)c1ccc(Cl)cc1 | -3.41%
43 | O=C(C=Cc1cccs1)NC1CCCCC1 | 37%
44 | Nc1ccccc1Cc1ccc(O)cc1 | 30.5%
45 | O=S(=O)(/C=C/C=C/Sc1ccccc1)c1ccccc1 | 90.4% (active)
46 | Fc1c(F)c(F)c(N2CCNCC2)c(F)c1F | -14.9%

Row | SMILES | inhibition
47 | O=C(Nc1ccc(OCC(F)(F)F)cc1)c1cnccn1 | 25.9%
48 | Cc1cccc(Nc2ccc(NCCNS(=O)(=O)c3ccc(F)cc3)nn2)n1 | 30.2%
49 | COc1ccc(C2CC(=O)c3cc([N+](=O)[O-])ccc3O2)cc1 (stereo not given) | 96.6% (active)
50 | CC(=O)O[C@H]1C[C@@H](OC(C)=O)C(C)(C)C2C[C@@H](OC(C)=O)[C@]3(C)C(CC[C@@]4(C)[C@H](c5ccoc5)C(=O)[C@H]5O[C@]543)[C@]21C (stereo not given in full) | 36.2%
51 | Cc1cc(=O)[nH]c(-n2nc(C)cc2NC(=O)c2ccc(C)c(C)c2)n1 | 100% (active)
52 | CC1Oc2ccccc2C=C1/C=N\Nc1nc2ccccc2[nH]1 (stereo not given) | 94.2% (active)
53 | S=c1nc[nH]c2nc[nH]c12 | 49.3%
54 | Nc1ccc2oc(-c3cccc(I)c3)nc2c1 | 60.4% (active)
55 | C=CCNc1nnc(Sc2ncccc2[N+](=O)[O-])s1 | 98.3% (active)
56 | NC(Cc1ccc(C(F)(F)F)cc1)c1csc(Nc2cc(Oc3ccccc3)ncn2)n1 (stereo not given) | 59.6% (active)
57 | CNS(=O)(=O)c1ccc(C(=O)N2CCc3ccccc32)o1 | 89.9% (active)
58 | CC(C)Cc1ccc(C(C)NC(=O)Cn2ccsc2=O)cc1 (stereo not given) | 92.5% (active)
59 | COC(=O)c1ccc(CN(Cc2ccc(C)s2)CC2CCCO2)o1 (stereo not given) | 73.4% (active)
60 | Nc1ccc(-n2cccc2C(=O)O)cc1 | 93.6% (active)
61 | CC(C)c1cc(NCCN(C)C)n2ncc(-c3ccccc3)c2n1 | -10.7%
62 | CCCCNC(=S)N(C)N=Cc1sccc1C | 29%
63 | COc1cccc(CC(=O)N2CCOC(COc3ccc(Cl)c(C)c3)C2)c1 (stereo not given) | 4.53%
64 | Oc1cccc2c(NC(=S)NC3CC4CCC3C4)cccc12 (stereo not given) | 23.4%
65 | CCOc1ccccc1NC(=O)Nc1ccc(Nc2cc(OC(C)C)nc(C)n2)cc1 | 14.6%
66 | O=C(Cc1cc(-c2ccc(F)cc2F)on1)NCCC1=CCCCC1 | 85.6% (active)
67 | CC(=O)c1cc(CN2CCOC(CCCc3ccccc3)C2)cs1 (stereo not given) | 28.9%
68 | CCOC(=O)CN1C(=O)CSC1=CC#N | 26.1%
69 | CCCSc1n[nH]c(=S)s1 | -46%

Row | SMILES | inhibition
70 | CC(=O)N(C)c1ccc(NC(C)c2ccc(F)c(F)c2)cc1 (stereo not given) | 20%
71 | Cc1cc([N+](=O)[O-])cc(C(C)(C)C)c1O | 101% (active)
72 | N#CCOc1ccc(NC(=O)CCOc2ccc(F)cc2Cl)cc1 | 81.4% (active)
73 | CCN(c1ccc(C(=O)Nc2ccncc2)cc1)C(C)C | 8.43%
74 | CCC(=O)OC(C#N)C1=C(Cl)C(=O)c2ccccc2C1=O (stereo not given) | 103% (active)
75 | COc1ccccc1NC(=S)N=C1CCN(c2ccccc2)N1 | 19.3%
76 | O=C(Nc1nnc(-c2ccc3c(c2)OCCO3)o1)c1cccc2ccccc12 | 98.7% (active)
77 | CCOC(=O)CC(=O)CSc1nc(-c2cccc(C)c2)ns1 | 82.2% (active)
78 | Cc1ccc(S(=O)(=O)Nc2ccc(Cl)c(C#N)c2)cc1 | -29.9%
79 | Clc1ccc2c(Oc3ccc(Br)cc3)ccnc2c1 | 58% (active)
80 | O=C(CCl)N1CCN(Cc2c(F)cccc2Cl)CC1 | 66.2% (active)
81 | CCCC1=NN(c2nc3ccccc3s2)C(=O)C1C(C)=Nc1ccc(C(=O)OCC)cc1 (stereo not given) | 98.8% (active)
82 | CC(C)c1cc(=O)[nH]c(-n2nc(-c3cccs3)cc2NC(=O)c2ccc(F)cc2F)n1 | 99.7% (active)
83 | COCC(C)NC(=O)c1ccc(CSc2ccccc2)o1 (stereo not given) | -22.4%
84 | CC1CCC(C(C)C)C(OC(=O)COC(=O)c2ccc([N+](=O)[O-])o2)C1 (stereo not given) | 10.8%
85 | CCOC(=O)C1(CCOc2ccccc2)CCN(Cc2cccc(-n3cccn3)c2)CC1 | 31.7%
86 | Cc1ccc(CN(C)Cc2nc(-c3ccc4c(c3)OCO4)no2)o1 | 90.8% (active)
87 | C=C1/C(=N\OC(=O)Nc2ccc(C)cc2)CC2CC1C2(C)C (stereo not given) | 86.8% (active)
88 | Cc1cc(O)c(S(=O)(=O)c2cc(Cl)c(Cl)cc2Cl)c(=O)[nH]1 | 60.9% (active)
89 | COc1ccc(NC(=O)c2csc(C)n2)cc1Cl | -17.7%
90 | CC(C)Oc1ccc(NC(=O)c2cc(Br)cn2C)cc1 | 23%
